# PubChem BioAssay AID2108 (National Center for Advancing Translational Sciences (NCATS), 2009)
# Inconclusive results are not listed. Activity calls are given as the source filed them. The call rests on the fitted dose curve; in most records, active means well fitted curve in the direction sought with a large enough effect; inconclusive means small, poorly fitted or top-dose-only effect, or effect the other way, or another doubt; inactive means no such curve, though single readings can be large or run the other way.
# Target: Alpha-galactosidase A (Homo sapiens) (UniProt P06280)
# Assay: Confirmation of Inhibitors of Human alpha-Galactosidase Using Spleen Homogenate
# Conditions: alpha-galactosidase enzyme activity; series mostly up to 56.2 µM
# Description: NIH Chemical Genomics Center [NCGC]
# NIH Molecular Libraries Probe Production Centers Network [MLPCN]
# Assay Submitter (PI): Wei Zheng
# Alpha-galactosidase is a homodimeric glycoprotein that hydrolyzes the terminal alpha-galactosyl moieties from glycolipids and glycoproteins. Deficiency of this enzyme results in Fabry Disease with progressive accumulation of globotriaosylceramide and other glycosphingolipids in vascular endothelial cells that causes renal failure, myocardial infarction and stroke, and premature death in patients. It has been reported that the improper folding and trafficking of alpha-galactosidase resulting from genetic mutations may account for a significant number of Fabry patients. […] We optimized this alpha-galactosidase assay in 1536-well plate format for identification of novel small molecule inhibitors or activators with structures other than the sugar analogs in order to develop new pharmacological chaperones. In particular, this assay is directed towards discovering compounds active in more natural setting, tissue homogenate, that may have been missed by screens of the purified enzyme under more stringent conditions. This assay attempted to confirm hits from the primary screening.
# NCGC Assay Protocol Summary:
# This is a fluorogenic enzyme assay with 4-methylumbelliferyl-alpha-D-galactopyranoside as the substrate and human spleen homogenate containing alpha-galactosidase as the enzyme preparation. Upon hydrolysis of this fluorogenic substrate, the resulting product, 4-methylumbelliferone (which excites at 365 nm and emits at 440 nm) can be detected by a fluorescence plate reader. Data were normalized to the controls for basal activity (without enzyme) and 100% activity (with enzyme). The AC50 values were determined from concentration-response data modeled with the standard Hill equation.
# Assay buffer: 50 mM citric acid (titrated with potassium phosphate to pH 5.0), 0.01% Tween-20 (pH 5.0 is an optimal condition for this enzyme assay)
# 1536-well assay protocol for the alpha-galactosidase from human spleen homogenate:
# (1) Add 2 ul/well spleen homogenate (1 ug)
# (2) Add 23 nL compounds in DMSO solution. The final titration was 0.5 nM to 58 uM.
# (3) Add 2 ul of substrate (1 mM final)
# (4) Incubate at 37C for 40 min
# (5) Add 2 ul stop solution (1M NaOH and 1M Glycine mixture, pH 10)
# (6) Detect the assay plate in a ViewLux plate reader (PerkinElmer) with Ex=365 nm and Em=440nm.
# Keywords: Alpha-galactosidase, Fabry Disease, pharmacological chaperone, chaperone therapy, high throughput screening, alpha- galactosidase inhibitor, MLSMR, MLSCN, NIH Roadmap, qHTS and NCGC
# Sequence of Alpha-galactosidase A (Homo sapiens) (P06280 32-429 limits assumed): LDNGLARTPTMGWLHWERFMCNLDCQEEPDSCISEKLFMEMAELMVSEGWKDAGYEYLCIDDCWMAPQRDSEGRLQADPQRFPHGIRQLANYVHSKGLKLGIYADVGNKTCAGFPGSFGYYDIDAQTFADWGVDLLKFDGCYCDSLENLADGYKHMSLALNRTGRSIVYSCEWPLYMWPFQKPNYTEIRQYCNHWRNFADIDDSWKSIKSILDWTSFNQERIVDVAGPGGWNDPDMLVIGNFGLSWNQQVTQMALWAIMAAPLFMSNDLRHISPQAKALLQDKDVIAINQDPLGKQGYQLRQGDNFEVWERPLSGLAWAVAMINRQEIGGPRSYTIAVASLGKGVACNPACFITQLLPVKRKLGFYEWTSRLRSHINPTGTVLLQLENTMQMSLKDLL
row,Compound,outcome
1,O=C(CCc1cccc(S(=O)(=O)N2CCOCC2)c1)NN=C1c2ccccc2-c2ccccc21,inactive
2,CC(=O)c1ccc(NC(=O)COc2ccccc2-c2nc(C)no2)cc1,inactive
3,O=S(=O)(c1ccccc1)N1CCNCC1,inactive
4,O=C(c1ccccc1)N1CCN(C(=O)c2ccccc2)CC1,inactive
5,COC(=O)c1cc(OC)c(OC)cc1NC(=O)CCCCCN1C(=O)CCC1=O,inactive
6,CC1CCc2c(nc3ncnn3c2N2CCN(c3ccccc3F)CC2)C1 (stereo not given),inactive
7,COc1ccc(C2C3=C(CCCC3=O)N(CC(=O)O)C3=C2C(=O)CCC3)cc1Cl,inactive
8,CC1(CCc2ccc3c(c2)OCO3)NC(=O)c2ccccc2N1 (stereo not given),inactive
9,CC(C)(C)OC(=O)NCCCC[C@H](NC(=O)c1[nH]cnc1C(=O)Nc1ccc(CNC(=O)OC(C)(C)C)cc1)C(=O)OC(C)(C)C,inactive
10,O=c1oc2ccc(Cl)cc2cc1-c1nc2c(s1)CCCC2,inactive
11,CCCN1CNc2c(c(=O)[nH]c(=S)n2CCc2ccc(OC)c(OC)c2)C1,inactive
12,O=S(=O)(c1ccccc1)N1CCN(c2ccccc2)CC1,inactive
13,Cc1ccc(S(=O)(=O)N2CCOCC2)cc1,inactive
14,CCC(=O)N1CCN(c2ccc(Cl)cc2NC(=O)c2ccc(N3CCCC3)c([N+](=O)[O-])c2)CC1,inactive
15,Cc1cc(/C=N/Nc2ccc([N+](=O)[O-])cn2)c(C)n1-c1ccc(C(=O)O)cc1,inactive
16,COC(=O)CSc1ccc(C#N)c(SCC(=O)OC)c1,inactive
17,COc1ccccc1CCNC(=O)C1CCC(=O)N(C2CC2)C1 (stereo not given),inactive
18,O=C(O)c1c(-c2ccccc2)c2oc3ccccc3c2[nH]c1=O,inactive
19,Cc1ccc(/C=N\Nc2nc3ccc(Cl)cc3[nH]2)o1,inactive
20,O=S(=O)(c1ccc2ccccc2c1)N1CCOCC1,inactive

row,Compound,outcome
1,CC(=O)Nc1ccc(S(=O)(=O)/N=C2/NC(=O)/C(=C\c3ccco3)S2)cc1,inactive
2,C/C=C1\COC(C(=O)NCCN2CCOCC2)(C(F)(F)F)C=C1C=C1CCCCC1 (stereo not given),inactive
3,COc1cc(CNc2ccc(N3CCCC3)cc2)ccc1OCc1ccccc1F,inactive
4,CC1CCc2nc(-c3cc4c(ccc5ccccc54)oc3=O)sc2C1 (stereo not given),inactive
5,N#Cc1c(-c2ccc(F)cc2)cc(-c2cccnc2)nc1N,inactive
6,COc1cccc(S(=O)(=O)N2CCOCC2)c1,inactive
7,Cc1ccc(S(=O)(=O)NC(=O)NN2CCCCCC2)cc1,inactive
8,O=S(=O)(c1ccccc1)N1CCN(Cc2ccccc2)CC1,inactive
9,Nc1ccccc1S(=O)(=O)N1CCOCC1,inactive
10,CCN(CC)c1ccc(/C=N/NC(=O)C(O)c2ccccc2)cc1 (stereo not given),inactive
11,CN(C)N=C1c2cc(S(=O)(=O)N3CCOCC3)ccc2-c2ccc(S(=O)(=O)N3CCOCC3)cc21,inactive
12,COc1ccc(OC)c(/C=C/C(=O)N(C)CC(=O)Nc2ccc(C)cc2)c1,inactive
13,CN(C)C=Nc1nc2ccccc2nc1N1CCCC1,inactive
14,O=[N+]([O-])c1ccccc1Nc1ccc(O)cc1,inactive
15,O=S(=O)(c1cccc(Cl)c1)N1CCOCC1,inactive
16,COc1ccc(S(=O)(=O)N2CCOCC2)cc1,inactive
17,CCOC(=O)C(CC)(CCC(=O)O)c1csc(Nc2ccc(C)cc2)n1 (stereo not given),inactive
18,Cc1ccc2c(=O)c3ccccc3n(CCCN)c2c1C,inactive
19,CNc1ncnc2c1ncn2[C@H]1C[C@H](OP(=O)(O)O)[C@@H](COP(=O)(O)O)O1,inactive
20,CCC1C(=O)NCCN1Cc1nc(-c2ccc(C)s2)oc1C (stereo not given),inactive
